{
  "source": "ChEMBL document CHEMBL3988442",
  "about": "“University of Dundee, Small-Polar-MMV Screening Library” (2021)",
  "note": "Hit rate of the full screen: of about 48,000 compounds, about 13,000 (27%) showed an effect of 50% or more. This is one part of the list.",
  "data": [
    {"test_system": "Wolbachia pipientis", "assay": "Anti-Wolbachia Cell-Based Screen", "type": "functional", "design": "scale not given: in the data most compounds retested in dose-response had high values", "conditions": "5 µM", "units": {"Percent Effect": "%"}, "values": [
      {"smiles": "CC1CCCCN1CCN(C)C(=O)c1cc(CN2CCC(O)CC2)on1", "note": "(stereo unspecified)", "Percent Effect": 0.4872},
      {"smiles": "COc1ccc(C(=O)N2CCCCC2Cn2cccn2)c(F)c1", "note": "(stereo unspecified)", "Percent Effect": 4.231},
      {"smiles": "CCOc1ncccc1Cn1cc(-c2ccc(CO)o2)nn1", "Percent Effect": -3.735},
      {"smiles": "O=C(CSCCN1CCOCC1)N1CCCCCC1", "Percent Effect": 88.11},
      {"smiles": "O=C(O)C(F)(F)F.O=C(O)C(F)(F)F.c1cncc(OCC2CN(Cc3nccs3)Cc3nccn3C2)c1", "note": "(stereo unspecified)", "Percent Effect": 104},
      {"smiles": "CC1CN(C(=O)CN(Cc2ccccc2Cl)C2CCCC2)CCO1", "note": "(stereo unspecified)", "Percent Effect": 167.1},
      {"smiles": "CSc1ccc(CN(CCO)Cc2nccn2C)cc1", "Percent Effect": -0.296},
      {"smiles": "CCn1cc2c(n1)CN(Cc1sccc1C)CC2COCC1CC1.O=C(O)C(F)(F)F", "note": "(stereo unspecified)", "Percent Effect": 6.988},
      {"smiles": "Cc1nc(C2CCCN(C(=O)CN3CCCNC3=O)C2)sc1C", "note": "(stereo unspecified)", "Percent Effect": 6.53},
      {"smiles": "Cn1cc(CN(Cc2ccccn2)Cc2ccccc2Cl)cn1", "Percent Effect": 107.7},
      {"smiles": "N#CCCN(CC(=O)Nc1ccc(Br)cc1Cl)Cc1cccnc1", "Percent Effect": -15.5},
      {"smiles": "CCn1c(CN2CCCC2)nnc1C1CCN(S(=O)(=O)CC)CC1", "Percent Effect": 6.34},
      {"smiles": "Cc1oc(C(C)C)cc1C(=O)N1C[C@H]2CC[C@@H]1CN(S(=O)(=O)N(C)C)C2", "Percent Effect": 1.683},
      {"smiles": "Cc1nccnc1CCC1COCCN1C(=O)CCc1c(C)noc1C", "note": "(stereo unspecified)", "Percent Effect": 121.1},
      {"smiles": "CC1CN(CCC(=O)NCCc2cccnc2)Cc2ccccc2O1", "note": "(stereo unspecified)", "Percent Effect": 11.18},
      {"smiles": "CCC(=O)c1ccc(OCC(=O)NCC2CC(CC)=NO2)cc1", "note": "(stereo unspecified)", "Percent Effect": 0.5795},
      {"smiles": "CC(=O)c1ccc(-n2ccc3nc(N4CCCC4)ncc3c2=O)cc1", "Percent Effect": -1.476},
      {"smiles": "CN(CC(=O)N1CCCC1c1cnn(C)c1)c1ccc(Cl)cn1", "note": "(stereo unspecified)", "Percent Effect": 7.888},
      {"smiles": "Cc1ccoc1C(=O)N1CC[C@H]2O[C@@H](C)C[C@H]2C1", "Percent Effect": -21.6},
      {"smiles": "Cc1nn(C)cc1C(=O)N1C[C@H]2CC[C@@H]1CN(S(=O)(=O)N(C)C)C2", "Percent Effect": 7.621},
      {"smiles": "COC(=O)[C@H]1CCCCN1C(=O)c1cccc(-n2cccn2)c1", "Percent Effect": -1.168},
      {"smiles": "NC(=O)c1cnn2c1NCC(CNCCc1ccco1)C2", "note": "(stereo unspecified)", "Percent Effect": -4.106},
      {"smiles": "Cc1n[nH]c(C)c1NC(=O)CCc1cccc(C2CCCN(C)C2)n1", "note": "(stereo unspecified)", "Percent Effect": 122.5},
      {"smiles": "Cc1cc(CNC(=O)c2cc(C(C)C)n(C)n2)ccc1S(C)(=O)=O", "Percent Effect": -6.268},
      {"smiles": "CC(C)N1CCC(N2CCCC(C(=O)NCC3(O)CCCCC3)C2)CC1", "note": "(stereo unspecified)", "Percent Effect": 0.6612},
      {"smiles": "Cc1ccc2c(c1)C(NCc1nnc3n1CCCCC3)CCCO2", "note": "(stereo unspecified)", "Percent Effect": -29.11},
      {"smiles": "O=C(O)C(F)(F)F.O=C(c1ccncc1F)N1CC[C@@H]2OC(COCC3CC3)CC[C@@H]21", "note": "(stereo partly specified)", "Percent Effect": 97.57},
      {"smiles": "Cc1cc(=O)n2c(n1)SCC2CC(=O)NCc1cc(-c2ccco2)on1", "note": "(stereo unspecified)", "Percent Effect": 1.39},
      {"smiles": "O=C(Nc1cc(F)ccc1OCC1CCCO1)NC1CC1", "note": "(stereo unspecified)", "Percent Effect": 110.8},
      {"smiles": "Cc1ccc(Cc2cnc(NC(=O)C3CNC(=O)N3)s2)cc1F", "note": "(stereo unspecified)", "Percent Effect": 1.212},
      {"smiles": "Cc1cc(C)c2nc(C)c(C(=O)N3CCC(N4CCCC4)CC3)cc2c1", "Percent Effect": 84.44}
    ]}
  ]
}
